# Experimental data taken from publication PMC7819943, “Rice protein-binding microarrays: a tool to detect cis-acting elements near promoter regions in rice”.
# The full ranking holds about 68,000 sequences; the median of “fluorescence intensity (a.u.)” is about 9,100, and the highest 2% start at about 16,000. The sample as a whole holds a higher share of the highest values than the screen did.
# Target: OsWRKY34 (Oryza sativa, UniProt Q0JBA9 1-250)
# Experiment: protein-binding microarray (RPBM); PBS, 2% BSA, 51.3 ng/ul salmon testes DNA, 50 uM zinc acetate, 200 nM TF, 25 C, 1 h; high values mean tight binding
# Conditions: protein: recombinant; tags: N-terminal polyhistidine and DsRed monomer fusion (pET32a); label: CyDye5-dUTP incorporated in the synthesized complementary strand; 3' TTTTT single-stranded linker to array surface; dsDNA, one strand shown
# Outline: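 In PBS with 2% BSA, salmon testes DNA and 50 µM zinc acetate, 200 nM protein was incubated on a custom Agilent array at 25 °C for 1 h and then washed off. The array had been made double-stranded by primer extension with Cy5-dUTP and blocked with 2% BSA. The proteins were transcription factors fused N-terminally to polyhistidine and DsRed, expressed in E. coli BL21-CodonPlus and purified on Ni–NTA. The binding signal is per-feature fluorescence intensity (arbitrary units) from an Axon 4000B scanner.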
# Chain of OsWRKY34 (Q0JBA9 entry or part of it): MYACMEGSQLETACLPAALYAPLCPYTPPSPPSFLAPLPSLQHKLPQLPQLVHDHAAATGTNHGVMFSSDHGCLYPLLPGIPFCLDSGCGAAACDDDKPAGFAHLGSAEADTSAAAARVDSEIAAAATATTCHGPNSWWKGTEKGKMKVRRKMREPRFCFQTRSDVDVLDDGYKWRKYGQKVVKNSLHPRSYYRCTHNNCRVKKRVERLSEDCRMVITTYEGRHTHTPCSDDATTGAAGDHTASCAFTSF
row,Sequence,binding signal
1,GTTGCTTACTACCTGGTATTAGTCATTGTGGGAGTAGTTCCGGAGTCACCTAGTGCAG,8160 fluorescence intensity (a.u.)
2,GGGGAGGAGGAGGAGGAGGGTAGGGATGGGGAAGAGGAGTCGGAGTCACCTAGTGCAG,8020 fluorescence intensity (a.u.)
3,GGGTGGGTGGGGCGGTGCTTTCCTGGAGATGGGAGAGTGGCGGAGTCACCTAGTGCAG,23000 fluorescence intensity (a.u.)
4,ACTTCTTCTACGTGATTTCCTGATTCGCCTCATCCGCTTCCGGAGTCACCTAGTGCAG,9060 fluorescence intensity (a.u.)
5,TTAGTATAGCTGTATTCTTCCCAACTTCCTATTTTCCTCTCGGAGTCACCTAGTGCAG,8540 fluorescence intensity (a.u.)
6,GTTCTCGATGTGTTCTAAAATTTTGTTGTTTATAATTTTTCGGAGTCACCTAGTGCAG,8190 fluorescence intensity (a.u.)
7,GATATACACACTTAGCTCTCCTACTGTGAGAATTCTCTTCCGGAGTCACCTAGTGCAG,9480 fluorescence intensity (a.u.)
8,AGTTCACTTTAGGTCCCTCTATTTGTCGTCCAGTCTGATTCGGAGTCACCTAGTGCAG,8180 fluorescence intensity (a.u.)
9,GGTCAAATTCTCATTTTGCAATATCCCACAGCTAATTACACGGAGTCACCTAGTGCAG,9540 fluorescence intensity (a.u.)
10,GTAGTAGGTAGCAGCAGTCTCAAACATGTCTTCTGAGTAGCGGAGTCACCTAGTGCAG,9420 fluorescence intensity (a.u.)
11,GCGGGAGGAGAGCGGCGGGCGGCGGGCGGCGGCGGCTGTGCGGAGTCACCTAGTGCAG,9520 fluorescence intensity (a.u.)
12,ATGTAAGTCATTCTAGCATTTTTTACATTCATATTGATGTCGGAGTCACCTAGTGCAG,9380 fluorescence intensity (a.u.)
13,ATAAGATATTTTTGACTTTGGTCAAAGTCAAATTGTTTCACGGAGTCACCTAGTGCAG,15300 fluorescence intensity (a.u.)
14,ATCCACTCCAGTCCCGTCCCGTTTCCTTGCTGCCCGGCCGCGGAGTCACCTAGTGCAG,9660 fluorescence intensity (a.u.)
15,AGGAGAGAAAGGAAGGTGGTGTGGGTGGTTGGTGGTGGTGCGGAGTCACCTAGTGCAG,10300 fluorescence intensity (a.u.)
16,GAGGGAGGGAGGGAGGGAGGGCGTGTAGCGTAGTTGGTGTCGGAGTCACCTAGTGCAG,18800 fluorescence intensity (a.u.)
17,GTCCTGCTACGCATACTCTCCCCTCTGACTCTTTGCGCCACGGAGTCACCTAGTGCAG,8250 fluorescence intensity (a.u.)
18,CGCTCATCTATTTCTTTGTAGTACAACGCAGGCGCTCACACGGAGTCACCTAGTGCAG,8090 fluorescence intensity (a.u.)
19,TTTCTAGATGTCTACGCGTTATCAGCATGTTGATGTCTACCGGAGTCACCTAGTGCAG,8460 fluorescence intensity (a.u.)
20,CTGCTTTTATAGTTTGGTGGGCTTTTCTTTGCTAGTGGGCCGGAGTCACCTAGTGCAG,10600 fluorescence intensity (a.u.)

row,Sequence,binding signal
1,GGGTGGGAGGGAGGGAGTACATGGTAAGGCCATTCAACAGCGGAGTCACCTAGTGCAG,20200 fluorescence intensity (a.u.)
2,ATCCCCATTTTTTTCCCAAGTGGTACACTGAAATTTTTTTCGGAGTCACCTAGTGCAG,8100 fluorescence intensity (a.u.)
3,ACGACCCTCTACATGTTGCTGCTGGCAGCCGCTCCCTCTCCGGAGTCACCTAGTGCAG,8660 fluorescence intensity (a.u.)
4,TTATGCCAGCCATTTCACTTTTTCCCACGTTTTGTCATTTCGGAGTCACCTAGTGCAG,18900 fluorescence intensity (a.u.)
5,AATATGTACTACTTCCGTTTCAGGTTATAAGACTTTCTAGCGGAGTCACCTAGTGCAG,8400 fluorescence intensity (a.u.)
6,CTCTCTTCTTCTTCCTCGCTTTGCTTGGGTTGGGTTGGAGCGGAGTCACCTAGTGCAG,14800 fluorescence intensity (a.u.)
7,TCCTATGTTTTTCCTGCGGTCCAATCAAACGGTCATTCTTCGGAGTCACCTAGTGCAG,12300 fluorescence intensity (a.u.)
8,AGTTGTTCTTCTCAGCAGGTTGCTGTCATCTTAGACTTTTCGGAGTCACCTAGTGCAG,8410 fluorescence intensity (a.u.)
9,TCAAACATTTAAAAAAAAAGTCAACGGCGTCAAATATTTTCGGAGTCACCTAGTGCAG,8470 fluorescence intensity (a.u.)
10,GGAGAGGAGTGAGGAGGGATTGTGAGGTGGGGTCGGGGTGCGGAGTCACCTAGTGCAG,9030 fluorescence intensity (a.u.)
11,CGGGGTTTCACTTGGTTTTAATTGTTCCTGTGCTGCGTCGCGGAGTCACCTAGTGCAG,18700 fluorescence intensity (a.u.)
12,TTGGGTTGGGTTGGGTGGTCCATTCTGTACGGTGCGCCGGCGGAGTCACCTAGTGCAG,19600 fluorescence intensity (a.u.)
13,TGAATTGGGAAATTTCGGTGTTTTTTTTCTTCTTTTTTTTCGGAGTCACCTAGTGCAG,8740 fluorescence intensity (a.u.)
14,TTCGTTGTACTTACCATCGTTGTTTAGTTTGATTTTTTTTCGGAGTCACCTAGTGCAG,8950 fluorescence intensity (a.u.)
15,TTTTCTCCTTTCGCGTTGCGTCCGCGATCCGATCGATCGACGGAGTCACCTAGTGCAG,9560 fluorescence intensity (a.u.)
16,CATGTGTGGTGAGCATATTTGTTTGTACTGTTGTATTTTACGGAGTCACCTAGTGCAG,9560 fluorescence intensity (a.u.)
17,TCCATTTCCTTGTTTGGTTGGGTGGATGAGAATGGATTGACGGAGTCACCTAGTGCAG,9010 fluorescence intensity (a.u.)
18,TTTCCTTTACTTTGGTGGTTCTTTTTTTTTTCTTTGTTTCCGGAGTCACCTAGTGCAG,11400 fluorescence intensity (a.u.)
19,TTGACGCCGTTGACTTTTTAATACATGTTTGACCATTCGTCGGAGTCACCTAGTGCAG,44300 fluorescence intensity (a.u.)
20,GAACACGATGACATCGGATCGGGTCGGTTTCTCTCTTGCTCGGAGTCACCTAGTGCAG,9010 fluorescence intensity (a.u.)

row,Sequence,binding signal
1,TTTTTGACTTTGACTTTTAATAGTAAAAAAATCAATTATGCGGAGTCACCTAGTGCAG,9900 fluorescence intensity (a.u.)
2,TTGTTCTCTTTTTTTTTGCGTGCGTTGACTTTATCTTCAACGGAGTCACCTAGTGCAG,19900 fluorescence intensity (a.u.)
3,GGCAATCCGGTGCTCCTTGTCTGAACTCTCTCAATCTCAACGGAGTCACCTAGTGCAG,8040 fluorescence intensity (a.u.)
4,GCGCTCGCCGCTGCCGCAAGCTCGCCTCCGACCCCGGCCACGGAGTCACCTAGTGCAG,9530 fluorescence intensity (a.u.)
5,TGCTTGTACAGTTTCCGGTTTCTTTGCCATTTCGTTTACACGGAGTCACCTAGTGCAG,20000 fluorescence intensity (a.u.)
6,TGGTGTTGTTGGTGTCGTCTTGTTCTTGTTTGTGTTTTCTCGGAGTCACCTAGTGCAG,15900 fluorescence intensity (a.u.)
7,TCCACGTTCACTTATCAGCCCCAACGTCTTAGCTTCCGATCGGAGTCACCTAGTGCAG,9260 fluorescence intensity (a.u.)
8,TTTTAATGTATGACGCCGTTGACTTTTTATACGTTTGACCCGGAGTCACCTAGTGCAG,32200 fluorescence intensity (a.u.)
9,TCCCTAAATATATGACGTTGTTGACTTTTTAAAACATTTTCGGAGTCACCTAGTGCAG,11200 fluorescence intensity (a.u.)
10,ATATATATATATATATATATACATACATATACACACACACCGGAGTCACCTAGTGCAG,8050 fluorescence intensity (a.u.)
11,TAAAAAAGTCAACGGCGTTAAACATTTTGGGATGGAGGGACGGAGTCACCTAGTGCAG,11200 fluorescence intensity (a.u.)
12,AGGTTCTATGACAGTATTGCACCCGGTTTTGTCAGCTGACCGGAGTCACCTAGTGCAG,8600 fluorescence intensity (a.u.)
13,GCTAGTTGTAATATACACATAATTGTTGCTTCATTTCAACCGGAGTCACCTAGTGCAG,9790 fluorescence intensity (a.u.)
14,GAACGTCTGGACGTTGGAACACTCCATGTTTTTGTCTGATCGGAGTCACCTAGTGCAG,8740 fluorescence intensity (a.u.)
15,CATGCGGGGCGCGGGCGGCGGTGCAGGGCGGGGTGCGGCCCGGAGTCACCTAGTGCAG,8730 fluorescence intensity (a.u.)
16,GGTGGAGGCGGGCGCGGTGGAGGCGGGGAGGAAGGGGAGCCGGAGTCACCTAGTGCAG,15100 fluorescence intensity (a.u.)
17,TCATTCCTATGTTTTTTCTGTGTTTTGCAATTCTCTGTTTCGGAGTCACCTAGTGCAG,14900 fluorescence intensity (a.u.)
18,GTTACATTCTTGTTCAGTCCTCACTACTCATCCCTACAATCGGAGTCACCTAGTGCAG,11500 fluorescence intensity (a.u.)
